Measured values: ChEMBL document CHEMBL3988442, “University of Dundee, Small-Polar-MMV Screening Library” (2021)

Assays:
[1] = biological target: T1, Aspartate--tRNA(Asp/Asn) ligase (Mycobacterium tuberculosis (strain ATCC 25618 / H37Rv)) (UniProt P9WFW3); assay: Assay for Asp RNA synthetase-1 from Mycobacterium tuberculosis; type: functional; parameters: scale not given: direction of the effect not stated beside the values; settings: 30 µM; also: in the data most compounds retested in dose-response had high values
T1 sequence (whole entry): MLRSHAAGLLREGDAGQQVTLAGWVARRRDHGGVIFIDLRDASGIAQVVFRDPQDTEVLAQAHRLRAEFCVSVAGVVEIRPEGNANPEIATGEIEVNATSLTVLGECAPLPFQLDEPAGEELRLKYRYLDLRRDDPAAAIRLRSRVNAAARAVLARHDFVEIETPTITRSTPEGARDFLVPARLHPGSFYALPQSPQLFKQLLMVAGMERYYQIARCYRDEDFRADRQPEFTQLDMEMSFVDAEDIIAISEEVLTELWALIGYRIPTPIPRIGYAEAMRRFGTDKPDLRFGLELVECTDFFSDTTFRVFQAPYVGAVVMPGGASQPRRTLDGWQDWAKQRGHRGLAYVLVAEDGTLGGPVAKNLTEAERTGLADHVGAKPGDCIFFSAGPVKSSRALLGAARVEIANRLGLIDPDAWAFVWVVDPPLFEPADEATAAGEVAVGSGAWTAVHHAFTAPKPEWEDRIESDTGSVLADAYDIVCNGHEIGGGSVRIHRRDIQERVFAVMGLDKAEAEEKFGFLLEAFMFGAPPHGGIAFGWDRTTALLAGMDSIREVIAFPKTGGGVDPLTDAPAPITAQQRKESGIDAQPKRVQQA

[2] = biological target: Shiga toxin 2 (Escherichia coli O157:H7) (UniProt P09385+P09386); assay: E. coli 0.157:H7 Shiga Toxin SOP - stx2 screening assay; type: functional; parameters: scale not given: direction of the effect not stated beside the values; settings: 30 µM

Structure (SMILES)	Percent Effect [1]	Percent Effect [2]
Cc1nccnc1CN1CCC2(CCCN(C3CCOCC3)C2=O)C1 (stereo not drawn)	2.6%	-28.8%
COc1cccc(CCC(=O)N2CCCC(n3cc(C)cn3)C2)c1 (stereo not drawn)	-3.33%	10.7%
COc1cccc(CNC(=O)CC2CSc3ncc(C)c(=O)n32)c1 (stereo not drawn)	1.5%	6.98%
O=C(NCC(=O)N1CCc2ccccc2C1)c1ccoc1	1.62%	-10.2%
CN(Cc1ccco1)C(=O)[C@H]1CSCN1C(=O)OC(C)(C)C	-1.74%	10.2%
CN(CC(F)(F)F)C(=O)C1CSCN1C(=O)OC(C)(C)C (stereo not drawn)	2.82%	-9.84%
CC(=O)N1CCN(Cc2nnc(C(C)(C)C)o2)CC1	3.25%	-4.69%
Cc1cccc(-n2cc(C(=O)N3CCn4c(C)nnc4C3)nn2)c1	-2.42%	-92.9%
Cc1ccc2c(c1)C1(CCNCC1)CN2C(=O)CN(C)C	-0.657%	6.1%
NC(=O)CCOc1nc(-c2ccccc2Cl)no1	-4.51%	-35.8%
Cc1ccc(CN2CCc3ncnc(-c4cccnc4)c3CC2)o1	4.98%	9.48%
CC(C)NC(=O)C1CN(C(N)=O)Cc2ccnn2C1 (stereo not drawn)	-3.46%	-5.82%
CCc1cnc(CN(C)C2CCN(CCc3cccs3)C2)o1 (stereo not drawn)	2.92%	23.3%
CN(C)CC(=O)N1CCOCC2(C1)CN(c1ccccc1)C(=O)CO2 (stereo not drawn)	3.93%	-23.2%
COc1cccc(CN(C)C(=O)CN2CC(n3nc(C)cc3C)C2)c1	1.62%	-22.3%
NC(=O)C1CCCN(C(=O)c2cnc3c(cnn3C3CCCC3)c2)C1 (stereo not drawn)	-6.91%	-20.7%
COc1ccc(C(=O)N2CCCC(C)C2)cc1F (stereo not drawn)	0.26%	13.7%
COc1ccccc1OCC(=O)NS(=O)(=O)c1cc(F)ccc1F	0.145%	-7.87%
COc1cccc(-c2nccnc2C2CCN(C(C)=O)CC2)c1	-3.41%	16.4%
